Screens from PubChem.
Shown are actives, neighbours in structure and some others; about 1.8% of the full set was active somewhere.
NALP1 inh – NALP1 inhibition. S. cerevisiae NALP1/ASC/caspase-1 growth, X-gal OD620, 72 h. inhibition, % at 10 µM. 0.61% of 280,000 active. AID 2071; in the data active = inhibition mostly above about 24%, no sharp cut-off; inactive = mostly below about 32%
NLRP3 yeast inh – NALP3 inhibition in yeast; Yeast reconstituted NLRP3/ASC/caspase-1, beta-gal luminescence, 24 h; inhibition, % at 10 µM; 0.39% of 330,000 active; AID 2825;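 active = inhibition of 50% or more; inactive = inhibition below 50%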;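 also: plate controls were induced DMSO wells for no effect and uninduced yeast grown without galactose for full effect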
Mot1-301 SUMO – inhibitors of SUMOylation pathway: yeast Mot1-301 growth rescue | S. cerevisiae Mot1-301 growth rescue, ATP luminescence, 38.5C; percent above DMSO median, 100 means doubled | growth rescue, % at 18.8 µM | 1% of 320,000 active | AID 2716;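 active = every valid replicate shows activation above 250% relative to neutral control wells; inactive = the rest, any valid replicate at or below 250%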;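 also: OY570 slx delta 5 strain wells were the positive control but not used for scaling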
PolyA inh – inhibitors of polyadenylation in S. cerevisiae; S. cerevisiae SKY197-pL101 polyadenylation reporter, beta-gal luminescence; efflux-impaired pdr1/pdr3 knockout yeast; score 100 = 6 SD above DMSO; activity score, % at 12 µM; 0.02% of 300,000 active;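 active = lowest replicate activity score at least 50, where 100 means six control SD above control mean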;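 also: yeast exposed to compound for 9 h at 30 °C; higher score means more reporter readthrough which indicates perturbed polyadenylation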
Starred values were filed as active, the others as inactive; ? = inconclusive; nt = no result given.

SMILES	NALP1 inh	NLRP3 yeast inh	Mot1-301 SUMO	PolyA inh
COc1ccc(C)cc1S(=O)(=O)NC1CCCCCC1	11	17	-13	-20
CCOc1ccc(NC(=S)Nc2cccc3ccccc23)cc1	40*	20	-8	3
COc1ccc(Br)cc1CNC(=O)C1CCC(=O)N1C(C)C (stereo unspecified)	nt	7	4	-19
Cc1cc(C)c(NC(=O)CS(=O)CC(=O)N2CCN(c3ccccc3)CC2)c(C)c1 (stereo unspecified)	26	2	15	3
O=C(NCCCc1ccncc1)C1CCC(=O)N(Cc2ccc(Cl)cc2)C1 (stereo unspecified)	14	12	-3	?
COc1ccc(C(=O)NCCNC(C)=O)cc1S(=O)(=O)NCc1ccc(Cl)cc1	28*	6	6	22
O=C(Nc1cccc(-c2cnc3ccccc3n2)c1)c1ccco1	12	22	-5	2
CCN(C(=O)CSc1nnc(-c2ccncc2)n1-c1ccccc1)C1CCS(=O)(=O)C1 (stereo unspecified)	6	3	34	6
Cc1[nH]c2ccccc2c1C1(O)C(=O)N(C(C)C)c2ccccc21 (stereo unspecified)	22	4	219	-61
CCOC(=O)COc1ccccc1/C=C\[N+](=O)[O-]	102*	nt	242	-92
COCCOC(=O)/C(=C/c1ccc(OC(=O)c2ccccc2)cc1)C(C)=O	61*	25	170	-50
N/C(Cc1ccc([N+](=O)[O-])cc1)=N\OC(=O)c1ccccc1Br	68*	20	750	-12
CCOC(=O)c1cnc(-c2ccccc2)[nH]c1=O	9	-13	320*	12
O=C(Nc1ccc2c(c1)OCO2)C1CC1	nt	18	6	nt
CCN(CC)C(=O)Cn1c(=O)oc2ccccc21	nt	22	389*	1
O=C(Nc1cccc(S(=O)(=O)N2CCCCCC2)c1)c1ccc(Cl)nc1	nt	-1	-13	nt
CC(=O)N1CCc2cc(S(=O)(=O)CCC(=O)N3CCN(c4ccccc4)CC3)ccc21	9	15	149	-8
CCCCCNC(=O)c1ccc2c(=O)n(CC3CCCO3)c(=S)[nH]c2c1 (stereo unspecified)	6	9	-1	9
COc1cc2c(cc1OC)C(C)N(C(=O)Nc1ccccc1)CC2 (stereo unspecified)	2	25	6	15
COc1ccc(CN(C)C(=O)c2ccc(COc3ccccc3)cc2)c(OC)c1	12	25	111	-1
CC1(C)SC[C@H](C(=O)Nc2cccc(Cl)c2)N1C=O	37*	1	-1	-8
O=C(/C=C/c1cccc([N+](=O)[O-])c1)c1ccc2c(c1)OCCO2	40*	14	-9	-6
O=C1CNC(=O)N1c1ccc(Cl)cc1	4	-2	6	-34
c1ccc2c(Nc3nc(N4CCOCC4)c4ccccc4n3)cccc2c1	91*	47	-6	-35
O=C(c1ccco1)N1CCN(C(=O)c2ccc(CS(=O)c3ccc(F)cc3)o2)CC1 (stereo unspecified)	44*	13	-12	8
SMILES	NALP1 inh	NLRP3 yeast inh	Mot1-301 SUMO	PolyA inh
COc1cc(OC)c(-c2nn3c(-c4ccncc4)nnc3s2)cc1OC	6	nt	nt	nt
CC(C)N1CCN(c2ccc(OC[C@H]3CO[C@](Cn4cncn4)(c4ccc(Cl)cc4Cl)O3)cc2)CC1	nt	22	269*	nt
COc1ccc(-c2cccc(NC(=O)COc3ccc(Cl)cc3)c2)nn1	26	16	64	81*
CC(C)=CC(=O)N1CCCC(N2CCN(c3ccccc3C)CC2)C1 (stereo unspecified)	-5	19	-9	2
COc1cc([N+](=O)[O-])c(N2CCOCC2)c([N+](=O)[O-])c1OC	42*	5	-6	14
Cc1cc(C)c2oc(C(=O)N(Cc3cccs3)C3CCS(=O)(=O)C3)cc(=O)c2c1 (stereo unspecified)	-2	3	22	5
Cc1ccc(Nc2cc(C)nc(NCc3ccccc3)n2)cc1	51*	18	-27	-1
NC(=O)C1CCN(c2nc(-c3ccc(F)cc3)cs2)CC1	nt	2	-2	nt
Clc1cccc(OCCN2CCN(CCOc3cccc(Cl)c3)CC2)c1	64*	40	-26	-56
COc1ccc(NC(C)=O)cc1NC(=O)CSc1nc2ncccc2[nH]1	20	14	331*	22
CCOc1ccc(C(=O)C(CN2CCOCC2)c2ccccc2)cc1 (stereo unspecified)	84*	nt	287*	-39
O=[N+]([O-])c1ccc(Cl)cc1Sc1ccccn1	-4	-24	415	10
CCCn1c(=O)c(C(=O)Nc2ncccc2C)c(O)c2ccccc21	33*	10	-1	-6
CCc1ccc(NCc2ccc(OC)c(Cn3ccnc3)c2)cc1	20	48	341*	-2
O=C(O)c1cc(NN=Nc2ccc(Br)cc2)cc([N+](=O)[O-])c1	14	7	322*	-4
Brc1ccccc1-n1nnc(-c2ccnc3ccccc23)n1	-9	25	-5	-12
Clc1ccc2nc(SCc3nnc(-c4ccccc4)o3)[nH]c2c1	13	4	650*	-21
CC(=O)n1c2c(c3ccccc31)OC(N)=C(C#N)C2c1ccc(C(C)C)cc1 (stereo unspecified)	34*	14	16	-7
Cc1csc(NC(=O)C(CC(C)C)NS(=O)(=O)c2ccc3c(c2)oc(=O)n3C)n1 (stereo unspecified)	46*	19	1	?
CCOC(=O)C1CCN(CC(O)COC(CC)c2ccccc2)CC1 (stereo unspecified)	27	13	308*	-20
CN(C)CC(=O)c1c[nH]c2ccccc12	-7	-1	-20	7
N#Cc1c(C(F)(F)F)cc(-c2ccc(F)cc2)[nH]c1=O	11	16	10	-2
COC(=O)Nc1ccc(S(=O)(=O)N2CCC(C(=O)NC3CCCCC3)CC2)cc1	38	4	308*	1
CN(C)C(=O)CSc1nnc(-c2ccncc2)n1Cc1ccco1	-22	19	-1	3
CCN(CC)c1ccc(N=Cc2ccc([N+](=O)[O-])o2)cc1	76*	22	-3	-7
SMILES	NALP1 inh	NLRP3 yeast inh	Mot1-301 SUMO	PolyA inh
CON/C=C(\C=Nc1ccc(C(F)(F)F)cc1)c1ncc(C(F)(F)F)cc1Cl	-12	4	-9	15
O=C(COc1ccccc1O)NCCN1CCOCC1	18	41	455	6
COc1ccc(-c2cc(C(F)(F)F)nc(S(C)(=O)=O)n2)cc1	4	29	589*	-57
Cc1ccc(C)c(CSc2nnc([C@@H](N)C(C)C)o2)c1	11	6	-10	-2
COc1ccc(CCNC(=O)CN(c2ccccc2OC)S(C)(=O)=O)cc1	30*	2	-1	-8
COc1ccc(N2C(=O)CCC(C(=O)NCCN3CCOCC3)C2c2ccc(OC)c(OC)c2)cc1 (stereo unspecified)	32	nt	nt	nt
COCCN=C1Sc2nc3ccc(C)cc3cc2CN1Cc1ccco1	48*	1	-19	0
CCN(CC)C(=S)SSC(=S)N(CC)CC	102*	31	131	0
